The list is not random: actives were taken first. Their share in the collection is about 2.2%.
Giardia kill: Giardia lamblia killing. activity change, % at 7.66 µM, hits read low. 340,000 tested, 0.15% active. AID 540267. Giardia lamblia trophozoite viability; in the data active means activity change below about -80%; inconclusive means between about -30% and that limit;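 further: parasites exposed to compound for two days anaerobically before the ATP read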
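Viability, read as ATP luminescence: trophozoites at 100 cells/well, compound added, 48 hrs anaerobic at 37 deg C, then 15-30 min room-temperature development before reading.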
rTrxR1 inhibitor: inhibitors of rat thioredoxin reductase 1; 390,000 tested, 1% active; Potency, µM (titrated, usually from 114 µM), actives largely listed as inhibitors; AID 588453; recombinant rTrxR1, NADPH fluorescence consumption, selenite substrate; further: nearly all actives have a fitted effect of over 65% in size
Target sequence (O89049 whole entry, looked up): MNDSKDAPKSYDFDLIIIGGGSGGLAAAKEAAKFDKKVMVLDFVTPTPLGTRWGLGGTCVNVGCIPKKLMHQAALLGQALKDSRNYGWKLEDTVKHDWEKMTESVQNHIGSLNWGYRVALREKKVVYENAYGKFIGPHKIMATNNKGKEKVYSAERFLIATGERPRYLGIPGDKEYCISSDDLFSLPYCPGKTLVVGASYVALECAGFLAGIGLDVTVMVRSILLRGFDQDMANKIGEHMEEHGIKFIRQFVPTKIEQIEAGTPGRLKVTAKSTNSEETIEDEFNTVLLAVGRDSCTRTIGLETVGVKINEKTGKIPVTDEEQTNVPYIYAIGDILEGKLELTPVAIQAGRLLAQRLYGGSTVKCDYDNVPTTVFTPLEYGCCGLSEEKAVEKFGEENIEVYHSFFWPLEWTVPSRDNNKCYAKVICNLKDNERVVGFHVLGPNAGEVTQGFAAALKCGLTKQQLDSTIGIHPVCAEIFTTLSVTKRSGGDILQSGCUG
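Rat TrxR1 (90 nM in the dispensed reagent) was pre-reduced with 400 uM NADPH for 5 min at room temperature, then incubated with compound for 15 min. After 400 uM selenite was added, NADPH fluorescence (Ex 340/Em 450 nm) was followed for 8 min.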
IL-2 act: activates IL-2 in a cell-based reporter assay; 360,000 tested, 0.065% active; activation, % (series mostly up to about 46 µM); IL-2 activation reporter assay, cell-based qHTS; stimulated with anti-CD3/CD4/CD28 beads; in transgenic mouse T cells; AID 652025; in the data active means activation above about 50%; inconclusive means mostly about 30% to 49%
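Screening format: compound pinned onto unstimulated transgenic mouse T cells, 60 min incubation, then anti-CD3/anti-CD4/anti-CD28 bead stimulation for 18 hours at 37 degrees C, followed by EGFP and DsRed detection.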
BRCA1 expr act: BRCA1 expression activation; MCF7-BRCA1-FFLuc reporter, luminescence, 48 h; response scale: scaled: vehicle 0%, 10 µM genistein 100%; Potency, µM (doses to about 46.1 µM), actives largely listed as activators; 380,000 tested, 1.1% active; AID 624202; further: nearly all actives have a fitted effect of over 80% in size
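48 h compound treatment of MCF7-BRCA1-FFLuc cells (phenol-red free MEM, 37 °C), then 15 min with luciferase substrate and luminescence imaging.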
TrxR1 substrate: rat thioredoxin reductase 1 substrate activity | O89049 | purified TrxR1 substrate turnover, NADPH consumption readout | Potency, µM (highest dose often 114 µM) | 390,000 tested, 0.01% active | AID 588456; further: nearly all actives have a fitted effect of over 50% in size
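Rat TrxR1, dispensed at 90 nM, was prereduced with 400 uM NADPH (final) for 5 min at ~22 deg C, then incubated with compound 15 min before 400 uM selenite. A first-read NADPH fluorescence drop versus no-compound background flagged substrates.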
mIDH1 inhibitor: human IDH1 R132H inhibition | O75874 | IDH1-R132H enzyme, NADPH consumption, diaphorase/resazurin fluorescence | Potency, µM (series often up to 76.6 µM), hits mostly inhibitors | 390,000 tested, 0.093% active | AID 602179; further: nearly all actives have a fitted effect of over 65% in size
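IDH1-R132H (0.5 ug/mL) preincubated 30 min with compound, then NADPH (0.016 mM) and alpha-KG (2 mM) added; 80 min at RT, pH 7.5. Remaining NADPH coupled via diaphorase/resazurin to fluorescence (540/590 nm); concentration-response curves normalized to no-enzyme control.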
Each line names hits and unclear results; the compound was inactive in the other large screens. Unless noted, the call rests on the fitted dose curve; in most records, active means well fitted curve in the direction sought with a large enough effect; inconclusive means small, poorly fitted or top-dose-only effect, or another doubt; inactive means no such curve, though single readings can be large; an effect the other way counts as inactive or inconclusive.

O=C(c1ccc(-c2nc3ccccc3s2)s1)N1CCOCC1	Giardia kill -84, BRCA1 expr act inconclusive
COc1ccc(-c2cc(C(=O)Nc3c(Cl)cccc3Cl)no2)cc1OC	none (no result: Giardia kill, IL-2 act, BRCA1 expr act)
O=C1CC(c2ccc3c(c2)OCCO3)Oc2ccc([N+](=O)[O-])cc21 (configuration not stated)	Giardia kill inconclusive
CC(C)n1cnc2cc(NC(=O)c3ccco3)ccc21	Giardia kill inconclusive, BRCA1 expr act inconclusive
Cc1ccc(NC(=O)/C=C\C(=O)NCC(=O)O)cc1C	rTrxR1 inhibitor 44.7µM
Cn1c(-c2cccs2)nc2ccccc21	BRCA1 expr act 7.9µM
COc1ccccc1CCNC(=O)Cc1c(C)c2cc(Cl)c(O)cc2oc1=O	rTrxR1 inhibitor 79µM (no result: Giardia kill, IL-2 act, BRCA1 expr act)
Cc1ccc(NC(=O)c2cnccn2)cc1	none
COCCCNC(=O)c1sc2nc(C)c(C(=O)Nc3ccc(C)cc3C)c(-c3ccc(Cl)cc3)c2c1N	none (no result: Giardia kill, IL-2 act, BRCA1 expr act)
COc1ccc2nc(C)cc(Nc3ccc(C)cc3)c2c1	none
Cc1ccccc1C1=NC(c2ccc(F)cc2F)ON1 (configuration not stated)	none
COc1ccc(/C=C/C(=O)Nc2ccc(Cl)c(Cl)c2)cc1OC	none (no result: Giardia kill, IL-2 act, BRCA1 expr act, mIDH1 inhibitor)
CCOc1ccccc1-c1c2cc(O)c(=O)cc-2oc2cc(O)c(O)cc12	rTrxR1 inhibitor inconclusive, mIDH1 inhibitor 13.1µM
O=c1c2c3nc4ccccc4nc3n(Cc3ccccc3)c2ncn1Cc1ccco1	rTrxR1 inhibitor 18µM
CCC(=O)N(CC)c1nc(-c2ccc(OC)cc2)cs1	BRCA1 expr act 11µM
Cc1ccc2c(c1C)-c1c(ccc(C)c1C)C(=O)C2=O	rTrxR1 inhibitor inconclusive, TrxR1 substrate 45µM
Cc1ccc(S(=O)(=O)C(CNC(=O)c2c(F)cccc2F)c2ccco2)cc1 (configuration not stated)	none (no result: Giardia kill, IL-2 act)
C[C@@H](NC(=O)CN(c1ccccc1)S(=O)(=O)N(C)C)c1ccccc1	none (no result: Giardia kill, IL-2 act)
O=C(NCN1CCc2ccccc2C1)c1cnccn1	rTrxR1 inhibitor 20µM
O=C(C=C1SCCS1)/C=C/c1ccco1	rTrxR1 inhibitor 40µM, BRCA1 expr act inconclusive
Cc1cccc(N2CCN(C(=S)Nc3ccc4nc(N5CCN(C)CC5)cc(C)c4c3)CC2C)c1 (configuration not stated)	Giardia kill -89
CC(=O)Cn1cnc2c(sc3nc(C)cc(C)c32)c1=O	BRCA1 expr act 11µM
CCCNC(=O)c1noc2c1CCc1cc(OC)ccc1-2	Giardia kill inconclusive, rTrxR1 inhibitor inconclusive, BRCA1 expr act inconclusive
Cc1cccc(CSc2nc3c(c(-c4cccs4)c2C#N)CN(C)CC3)c1	rTrxR1 inhibitor inconclusive
COC(=O)c1cccc(-n2c(C)cc(/C=C3\SC(=O)NC3=O)c2C)c1	BRCA1 expr act 10µM (no result: Giardia kill, rTrxR1 inhibitor, TrxR1 substrate)
CCC(=O)N1CCc2cc(S(=O)(=O)CCC(=O)N3CCN(c4cccc(C)c4)C(C)C3)ccc21 (configuration not stated)	none (no result: Giardia kill, IL-2 act)
Cc1cc2cc(OCc3ccccc3)ccc2n1C	BRCA1 expr act inconclusive
Cc1ccc(S(=O)(=O)N(CC(=O)NCc2ccco2)C2CCCCC2)cc1	none
COc1ccc2nc(/C=N/NC(=O)CCNC(=O)OC(C)(C)C)ccc2c1	BRCA1 expr act 6.3µM
Cc1ccc(OCCn2cnc3ccccc3c2=O)c([N+](=O)[O-])c1	BRCA1 expr act 4.5µM
O=C(Cc1ccc(O)cc1)NC1CCCCCC1	BRCA1 expr act 3.55µM
Cc1ccc(OCC(=O)Nc2ccc3nc(SCC(=O)N4CCOCC4)sc3c2)cc1C	none (no result: Giardia kill, IL-2 act, BRCA1 expr act)
O=c1c2ccccc2nc2c3ccccc3cnn12	BRCA1 expr act 7.9µM
Cc1ccc(C(=O)NNC(=S)NC(=O)COc2ccccc2)cc1	rTrxR1 inhibitor 40µM
Cc1nnc(SCC2=C(C(=O)O)N3C(=O)C(NC(=O)Cn4ncc(Cl)c4C)C3SC2)s1 (configuration not stated)	rTrxR1 inhibitor 22µM
COc1ccc(Cl)cc1NC(=O)Cn1nnc(C(=O)NCc2cccs2)c1N	none (no result: Giardia kill, IL-2 act)
CC(C)c1ccc(N2C(=O)CC(Sc3ncn[nH]3)C2=O)cc1 (configuration not stated)	rTrxR1 inhibitor inconclusive
COc1ccc(CSc2nnc(C)s2)cc1F	BRCA1 expr act 4.5µM
O=C(Nc1ccc(Br)cc1F)N1CCC2(CC1)Oc1ccccc1C(=O)N2Cc1ccccc1F	none (no result: Giardia kill, IL-2 act, BRCA1 expr act, mIDH1 inhibitor)
O=S(=O)(/N=C(/Sc1ccccc1)c1ccccc1)c1ccc(Cl)cc1	none (no result: IL-2 act, mIDH1 inhibitor)
CC(C)OCCOc1ccc2oc(-c3ccco3)cc(=O)c2c1	BRCA1 expr act 8.9µM
CCOC(=O)c1c(C)n(-c2ccccc2)c2ccc(OC(=O)c3cccc(Cl)c3)cc12	none (no result: Giardia kill, IL-2 act, BRCA1 expr act)
COc1ccc(Nc2cc(C(=O)NCCc3ccc(C)cc3)c3ccccc3n2)c(OC)c1	none (no result: Giardia kill, IL-2 act, BRCA1 expr act)
O=C(O)c1cccc(COc2ccc(CO)cc2Cl)c1	none
CCOC(=O)C1=C(C)NC(=S)NC1c1ccc(-c2cccc(Cl)c2C)o1 (configuration not stated)	rTrxR1 inhibitor 22µM
O=C(CSc1nnc(NC(=O)C2CC(=O)N(c3ccc(F)cc3)C2)s1)NCc1ccco1 (configuration not stated)	rTrxR1 inhibitor 31.6µM
CNc1ccc(Br)cc(C(=O)/C=C/c2ccc(OC)cc2OC)c1=O	rTrxR1 inhibitor 14µM
COc1ccc(-c2cc(N)n(S(=O)(=O)c3c(F)c(F)c(F)c(F)c3F)n2)cc1OC	rTrxR1 inhibitor 2.8µM
Cc1ccc2ccc(C(Nc3ccccn3)c3ccccc3)c(O)c2n1 (configuration not stated)	rTrxR1 inhibitor inconclusive
Cc1cc(C)c2nc(N3C(=O)C(O)=C(C(=O)c4ccco4)C3c3ccc(O)cc3)sc2c1 (configuration not stated)	mIDH1 inhibitor 46µM
CCOc1ccc(/C=C/c2nc(C#N)c(N3CCCCC3)o2)cc1	none (no result: Giardia kill, IL-2 act, BRCA1 expr act)
Cc1ccc(NC(=O)C2=NNC(=O)CC2)cc1F	none
